# This is a sample that favours compounds with a hit; in the whole collection about 3.5% have one here.
# TSHR ag = activates the human thyroid stimulating hormone receptor; P16473; AID 926; Potency, µM (titrated, usually from 57.1 µM), without a hit: at the top dose activation, usual class: activators; HEK293-CNG-TSHR cells (CNG channel as cAMP sensor), membrane potential dye, cAMP; 73,000 compounds, 0.48% hits; active = well fitted activation curve with a large enough effect in the main read-out, with a control signal flat, not every such curve was filed as active; inconclusive = small, poorly fitted or top-dose-only effect, or a change in a side signal; inactive = no such curve, though single readings can be large or run the other way; % of control where 0% means no effect;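 also: the control signal comes from parental cells without the receptor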
# Target sequence (P16473 whole entry, looked up): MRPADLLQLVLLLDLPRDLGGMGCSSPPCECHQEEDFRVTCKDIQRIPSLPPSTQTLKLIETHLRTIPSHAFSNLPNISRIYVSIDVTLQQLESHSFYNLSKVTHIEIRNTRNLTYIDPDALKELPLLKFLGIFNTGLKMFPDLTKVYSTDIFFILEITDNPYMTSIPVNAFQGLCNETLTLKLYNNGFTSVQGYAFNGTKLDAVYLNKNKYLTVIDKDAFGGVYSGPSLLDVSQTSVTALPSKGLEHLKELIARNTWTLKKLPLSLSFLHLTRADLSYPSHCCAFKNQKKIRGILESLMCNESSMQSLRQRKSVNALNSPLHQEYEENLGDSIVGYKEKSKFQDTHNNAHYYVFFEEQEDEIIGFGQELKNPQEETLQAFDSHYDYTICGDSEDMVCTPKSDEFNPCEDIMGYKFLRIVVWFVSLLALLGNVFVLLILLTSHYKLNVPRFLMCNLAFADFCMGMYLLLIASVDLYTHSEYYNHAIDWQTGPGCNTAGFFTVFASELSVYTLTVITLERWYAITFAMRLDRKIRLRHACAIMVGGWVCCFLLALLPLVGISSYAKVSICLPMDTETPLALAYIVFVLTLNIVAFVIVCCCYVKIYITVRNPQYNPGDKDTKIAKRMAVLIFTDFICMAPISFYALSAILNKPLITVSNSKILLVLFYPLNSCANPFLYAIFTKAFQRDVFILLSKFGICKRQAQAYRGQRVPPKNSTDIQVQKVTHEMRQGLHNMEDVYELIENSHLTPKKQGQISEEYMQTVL
#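 HEK 293 cells stably expressing TSHR and a modified CNG channel, with CNG-only parental cells as counterscreen, were preloaded 60 min at room temperature with membrane potential dye containing 100 uM RO 20-1724. Compound exposure was 30 min, and depolarization was read as fluorescence at 590 nm.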
# CRE Fsk mod = CRE-bla signaling modulation under forskolin stimulation | CHO CRE-bla reporter (cAMP response element driving beta-lactamase), forskolin EC10, beta-lactamase ratio | Potency, µM (top dose mostly 38.2 µM), for the others: at the highest dose activity change, negative = inhibition, actives largely listed as activators | 71,000 compounds, 2.5% hits | AID 662; active = well fitted activation curve with a large enough effect in the signal ratio, with a control signal flat, not every such curve was filed as active; inconclusive = small, poorly fitted or top-dose-only effect, or effect the other way, or a change in a side signal; the % refers to the signal ratio; also: % of control where 0% means no effect
#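 Titrated compounds plus EC10 NKH 477 on CHO CRE-bla cells, 3 h, 37 °C. CCF4, 2 h RT. Ratio 460/530 nm → AC50.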
# IkB signaling = IkB pathway inhibition in ABC-DLBCL cells; ABC-DLBCL IkBa-CBG/CBR dual luciferase ratio, 4 h; response scale: scaled: untreated 0%, proteasome inhibitor 100%; Potency, µM (doses to about 57.1 µM), inactives show at the highest dose IkBa stabilization activation; 110,000 compounds, 0.04% hits; AID 445; active = well fitted curve in the direction sought with a large enough effect in the signal ratio, not every such curve was filed as active; inconclusive = small, poorly fitted or top-dose-only effect, or a change in a side signal; the % refers to the signal ratio;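 also: the direction sought is a rising ratio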
#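 In this assay, an IκBα–CBG68 fusion accumulates when IKK-driven degradation is blocked; native CBR normalizes for cell number. OCI-Ly3 cells were treated 4 h with compound and doxycycline, then green and red light read after Chroma-Glo addition.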
# Hsp90 Hop PPI = changes Hsp90-Hop TPR2A binding signal, up or down; AlphaScreen TPR2A-His6 binding biotin-Hsp90 C-terminal peptide; Potency, µM (series often up to 57 µM), without a hit: top-dose activity change, negative = inhibition; 71,000 compounds, 0.44% hits; AID 595; active = well fitted curve in either direction with a large enough effect; inconclusive = small, poorly fitted or top-dose-only effect, or another doubt; also: % is scaled to controls: 0 for no effect and ±100 for the full control effect
# HEK293 cAMP cs = parental HEK293 cAMP activation (counter-screen); 73,000 compounds, 2.5% hits; Potency, µM (highest dose often 57.1 µM), for inactives: at the highest dose activation, most hits filed as activators; parental HEK293 CNG cAMP sensor, membrane potential fluorescence; active = well fitted activation curve with a large enough effect; inconclusive = small, poorly fitted or top-dose-only effect; inactive = no such curve, though single readings can be large or run the other way; also: % of control where 0% means no effect; nearly all actives have a fitted effect of over 55% in size
#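 Parental HEK 293 cells stably expressing a modified CNG channel (no TSHR) report cAMP rise as membrane depolarization. Membrane potential dye with 100 uM RO 20-1724 was loaded for 60 min at room temperature, then compound added for 30 min; fluorescence read at 590 nm.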
# An asterisk follows results filed as active; ? = inconclusive; / = not tested or not shown; [ ] = remark or other dose. Potency is read from the fitted curve at half-maximal effect.
SMILES,TSHR ag,CRE Fsk mod,IkB signaling,Hsp90 Hop PPI,HEK293 cAMP cs
Cc1ccc(OCc2nnc(-c3ccccc3)o2)cc1,/,/,1%,/,/
COc1cc(-c2c(C#N)c(N)nc3c2CCCC3)ccc1O,5%,?,?,-1%,26%
N[C@@H](CSS(=O)(=O)O)C(=O)O,2%,5%,1%,-1%,8%
O[C@@H]1[C@@H]2c3cc4c(cc3CN3CCC(=C[C@@H]1O)[C@H]23)OCO4,6%[25.6 µM],0.79µM*,?,-4%[26 µM],-1%[25.6 µM]
O=C(CCn1c(=O)c2cccn2c2ccc(F)cc21)NCc1ccccc1F,/,/,0%,/,/
CC(=O)OC[C@@H]1O[C@H](CCO/N=C\[C@@H](C)[C@H](OCc2ccccc2)C(C)C)C=C[C@@H]1OC(C)=O,8%[11.4 µM],/,/,/,15%[11.4 µM]
CNc1nc(-c2ccc(C(=O)N(C)C)cc2)nc2ccccc12,-3%,?,1%[11.4 µM],0%,-11%
COc1cccc(-c2ccc3ncnc(NCc4ccccc4OC)c3c2)c1,?,?,?,-1%,?
CO[C@H]1COC(=O)[C@@H](C)COC(=O)[C@@H](OCc2ccccc2)/C=C\[C@@H]1C,11%[11.4 µM],/,/,/,19%[11.4 µM]
COc1ccccc1CN(Cc1cc2cc(C)ccc2[nH]c1=O)Cc1nnnn1Cc1ccco1,?,-8%,?,-28%,20µM*
COc1cc2c(cc1OC)C1=C(C#N)CN(C3CCCCC3)CN1CC2,28%,1.6µM*,9%,-8%,11%
Cn1c(/C(C#N)=C(\O)c2ccc(S(=O)(=O)N3CCCCC3)cc2)nc2ccccc21,19%,?,-1%,-5%,25%
COc1cc(C2N(c3ccccc3)CCN2c2ccccc2)cc(OC)c1OC,3.2µM*,?,0%,1%,29%
Cc1cc(OC2CCCCC2)nc(-c2ccccc2O)n1,17%[11.4 µM],2.5µM*,2%,3.2µM*,15%[11.4 µM]
CCNc1nc2c(c(=O)[nH]c(=O)n2C)n1CC(C)C,-13%,10µM*,-2%,-1%,18%
COc1cccc(-c2cc(C(F)(F)F)n3nc(-c4ccc(C)cc4)cc3n2)c1,/,/,-1%,/,/
Fc1ccc(Br)cc1C1C=C(c2ccc(Br)s2)Nc2ncnn21 (stereo not drawn),?,?,6%,-12%,?
Cc1ccc(-c2nnc(CSc3nc(C)nc4sc(C)c(C)c34)o2)cc1,18%,13%,1%,-2%,3%
OC1c2ccccc2-c2nc3ccccc3cc21 (stereo not drawn),12%,10%,/,-9%,6%
Cc1ccc(CCNC(=O)C(CC(C)C)NS(=O)(=O)c2ccc3c(c2)oc(=O)n3C)cc1 (stereo not drawn),/,/,1%,/,/
Fc1cccc(-c2cc3nc4c(c(N5CCOCC5)n3n2)CCCC4)c1,12%[11.4 µM],10µM*,1%,?,24%
Cc1cccc2cc(C#N)c(NCCNC(=O)NC3CCCCC3)nc12,?,?,0%,0%,20µM*
Cc1ccc(S(=O)(=O)N2Cc3ccccc3CC2C(=O)Nc2cc(C)on2)cc1 (stereo not drawn),25µM*,-20%,1%,1%,22%
O=C(CSc1nnc(C2CCCCC2)n1Cc1ccccc1)NCc1ccco1,?,-13%,5%,-1%,13µM*
Cc1ccc(Cl)cc1NC(=O)Cn1cccc1,4%[11.4 µM],-6%,1%,-8%,22%
SMILES,TSHR ag,CRE Fsk mod,IkB signaling,Hsp90 Hop PPI,HEK293 cAMP cs
CC(=O)OC[C@@H]1O[C@@H](O/N=C2/C[C@@H](O)[C@@H](O)[C@@H]3[C@@H]4C(=O)N(C[C@@H]5CCCO5)C(=O)[C@H]4CC[C@H]23)[C@H](OC(C)=O)[C@H](OC(C)=O)[C@@H]1OC(C)=O,-1%[11.4 µM],/,/,/,-3%[11.4 µM]
O=C(c1cccc2c1-c1ccccc1/C2=N/O)N1CCCCC1,?,?,?,-3%,13µM*
COCCNC(=O)c1cc2c(-c3ccc(Cl)cc3)nn(C)c2s1,3%,7.9µM*,1%,0%[2.3 µM],4%
CS(=O)(=O)c1ccc([C@H](O)[C@H](CF)NC(=O)C(Cl)Cl)cc1,-7%[25.6 µM],-1%[17.1 µM],1%[25.6 µM],?,5%[25.6 µM]
C=CCn1c(SCC(=O)NCc2ccc3c(c2)OCO3)nnc1C1CCCCC1,?,-6%,1%,-2%,25µM*
CCOC(=O)c1c(NC(=O)OC)sc(C(=O)N(C)C)c1C,11%[11.4 µM],4µM*,-2%,-3%[11 µM],9%[11.4 µM]
